# In the library only some 2.1% were active in any assay of this set; here they are far more common.
# COUP-TFII inh: NR2F2 transcriptional activity inhibitors, primary screen, cell-based, luciferase reporter, HEK293T, luminescence. HEK293T NGFI-A luciferase reporter. 370,000 compounds, 0.7% hits. inhibition, % at 8.6 µM;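 active = inhibition above a per-plate cutoff, mean inhibition of test wells between control levels plus 3 SD, cut at about 38% in these data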;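 also: cells cotransfected with COUP-TFII expression vector driving the NGFI-A reporter; 0% = median of COUP-TF2 test wells and 100% = reporter-only cells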
# Target sequence (P24468 whole entry, looked up): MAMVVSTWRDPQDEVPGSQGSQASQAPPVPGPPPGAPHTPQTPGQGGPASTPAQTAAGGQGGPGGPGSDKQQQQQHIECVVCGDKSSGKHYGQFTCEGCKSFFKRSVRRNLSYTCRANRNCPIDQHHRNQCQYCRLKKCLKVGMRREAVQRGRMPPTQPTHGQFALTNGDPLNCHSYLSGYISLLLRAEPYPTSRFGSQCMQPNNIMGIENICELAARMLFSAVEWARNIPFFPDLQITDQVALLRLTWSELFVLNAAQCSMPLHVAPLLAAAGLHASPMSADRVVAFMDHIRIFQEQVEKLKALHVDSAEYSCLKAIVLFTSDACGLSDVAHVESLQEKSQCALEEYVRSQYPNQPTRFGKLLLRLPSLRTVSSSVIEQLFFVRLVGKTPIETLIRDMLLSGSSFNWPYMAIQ
# GalR3 antagonist: GalR3 antagonists in HEK293 cells, primary screen, cell-based, fluorescence readout | HEK293 GalR3-CNG cAMP membrane potential fluorescence; galR3 body fused to GalR1 C-terminus | AID 651719, 2012 | Galanin receptor type 3 (Homo sapiens), O60755 | inhibition, % at 3 µM | 360,000 compounds, 0.44% hits;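 active = inhibition above the screen-wide average plus 3 SD, cut at about 13% in these data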;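 also: forskolin and galanin both at EC90 stimulate the cells; cAMP rise reported by CNG channel membrane potential dye signal; 0% = forskolin plus galanin with DMSO and 100% = forskolin alone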
# Target sequence (O60755 1-299 limits assumed): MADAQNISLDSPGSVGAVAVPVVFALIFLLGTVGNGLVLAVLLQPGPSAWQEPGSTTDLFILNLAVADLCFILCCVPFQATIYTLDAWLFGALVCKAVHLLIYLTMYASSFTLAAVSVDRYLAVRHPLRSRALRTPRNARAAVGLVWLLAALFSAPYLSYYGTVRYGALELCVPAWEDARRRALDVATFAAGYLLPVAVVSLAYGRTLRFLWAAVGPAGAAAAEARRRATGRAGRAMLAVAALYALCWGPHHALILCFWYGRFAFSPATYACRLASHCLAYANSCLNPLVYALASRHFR
# aDG glyco up: activators of alpha-DG glycosylation, primary screen, uHTS, Pro5-aDG cells, AlphaScreen; alpha-DG glycosylation AlphaScreen (IIH6); 0% Pro5, 100% B10-LARGE cell signal; activation, % at 10 µM; 360,000 compounds, 0.22% hits;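 active = activation of at least 8% versus controls, or a plate z-score of at least 8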;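 also: Pro5 are CHO cells carrying HIG-tagged alpha-DG that lacks glycosylation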
# Env fusion inh: inhibitors of HIV-1 Env-driven cell-cell fusion, primary screen, HeLa-JRFL effector, CEM21 target cells, luciferase. AID 651610, 2012. inhibition, % at 12.3 µM. 360,000 compounds, 1.1% hits;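 active = mean replicate inhibition score of at least 50 and every replicate individually at or above 50; inconclusive = only one of the two criteria met; inactive = mean below 50 and not all replicates reaching 50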;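 also: 0% = plate neutral controls and 100% = maraviroc near 300 nM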
# Gli-Sufu antag: Gli-Sufu pathway antagonists, primary screen, luciferase luminescence, Sufu-KO-LIGHT cells, uHTS; Sufu-KO-LIGHT fibroblasts, Gli luciferase reporter luminescence; inhibition, % at 5 µM; 340,000 compounds, 0.74% hits; AID 588413, 2011;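 active = inhibition above about 55%, limit read from the data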;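 also: 0% = DMSO-treated cells and 100% = wells with medium but no cells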
# Gli-Sufu confirm: Gli-SUFU pathway antagonists, confirmation, single concentration, luciferase luminescence, Sufu-KO-LIGHT cells | shares compounds with Gli-Sufu antag | Gli luciferase reporter | inhibition, % at 5 µM | 2,500 compounds, 40% hits | AID 602428, 2012;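 active = mean inhibition at 5 µM reaching about 45%, limit read from the data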;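 also: plate controls were DMSO-treated cells for no effect and wells lacking cells for full effect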
# SufuKO cytotox: cytotoxicity in Sufu-KO-LIGHT cells, confirmation, cytotoxicity control for Gli-SUFU antagonist project, cell-based, ATP luminescence, single concentration; shares compounds with Gli-Sufu antag; cytotoxicity, % at 5 µM; 2,500 compounds, 32% hits;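 active = mean cytotoxicity at 5 µM above about 25%, limit read from the data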;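 also: cells exposed to compound overnight for roughly 16 to 18 hours; plate controls were DMSO wells with cells for no effect and medium without cells for full effect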
# Wnt3a counter: Wnt3a reporter signal inhibition, confirmation, counter-screen for Gli-SUFU antagonist project, Wnt-LIGHT cells, luminescence, single concentration. inhibition, % at 6.25 µM. Wnt3a-driven luciferase reporter. AID 651995, 2013. 2,500 compounds, 20% hits. shares compounds with Gli-Sufu antag;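 active = mean inhibition above about 25%, limit read from the data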
# * = called active by the depositor; i = inactive; ? = inconclusive; nt = no result shown; [ ] = another dose, or the depositor's remark.
SMILES,COUP-TFII inh,GalR3 antagonist,aDG glyco up,Env fusion inh,Gli-Sufu antag,Gli-Sufu confirm,SufuKO cytotox,Wnt3a counter
CC(N=C1NS(=O)(=O)c2ccccc21)C(=O)OCC(=O)N(C)C1CCS(=O)(=O)C1 (configuration not stated),2,-5,0,7,86*,14,-5,14
CC1Cc2cc(S(=O)(=O)N3CCC(C(=O)N4CCN(c5ccccc5F)CC4)CC3)ccc2N1C(=O)C1CC1 (configuration not stated),18,1,0,37,54,62*,24,5
CC(NCc1ccc(OCC(N)=O)cc1)C12CC3CC(CC(C3)C1)C2 (configuration not stated),-8,-3,0,28,51,34,12,-20
C=CCn1c(C)cc(C2=NNC(=NC(C)(C)C)SC2)c1C,58*,-5,0,13,72*,75*,50*,98*
Cc1nn(-c2ccccc2)c(C)c1/C=N/NC(=O)c1cc(-c2cccs2)[nH]n1,-66,1,0,-38,50,61*,60*,-62
C=CCC1(CC=C)CCCN1C(=O)c1cc(COc2ccc(F)c(F)c2)on1,4,-11,0,18,-17,nt,nt,nt
C[C@H](CO)N1C[C@H](C)[C@H](CN(C)S(=O)(=O)c2ccc(F)cc2)Oc2c(NC(=O)Nc3ccc4c(c3)OCO4)cccc2C1=O,nt,nt,nt,-11[16.7 µM],nt,nt,nt,nt
CC(=O)N(C)C[C@H]1Oc2cc(C#Cc3ccncc3)ccc2S(=O)(=O)N([C@@H](C)CO)C[C@H]1C,nt,nt,nt,-20[16.7 µM],nt,nt,nt,nt
CCOC(=O)C1=NN(C(=O)Nc2cccc(C(F)(F)F)c2)C2C(=O)N(c3cccc(C(F)(F)F)c3)C(=O)C12 (configuration not stated),2,-4,0,nt,70*,25,-9,7
COC(=O)C1=C(C)N(Cc2ccccc2)C(=NCCc2c[nH]c3ccccc23)N[C@H]1c1ccccc1,nt,nt,0,nt,6,nt,nt,nt
CC1CN(C(=O)c2cccc(S(=O)(=O)N3CCN(c4ccc(F)cc4)CC3)c2)CC(C)O1 (configuration not stated),3,-2,0,nt,15,nt,nt,nt
C[C@@H]1CN([C@H](C)CO)C(=O)c2cc(-c3ccccc3F)cnc2O[C@@H]1CN(C)C(=O)CN(C)C,nt,nt,nt,-11[16.7 µM],nt,nt,nt,nt
Cc1cc(C(=O)Nc2cccc3c2O[C@@H](CN(C)Cc2ccc(Oc4ccccc4)cc2)[C@H](C)CN([C@H](C)CO)C3=O)n(C)n1,nt,nt,nt,29[16.7 µM],nt,nt,nt,nt
CC(=O)c1cccc(NC(=O)N2CC(C)OC(C)C2)c1 (configuration not stated),-12,2,0,nt,-18,nt,nt,nt
COc1cccc(-c2nc(NCCN3CCOCC3)c3ccccc3n2)c1O,2,2,-1,-79,98*,31,20,-70
Nc1nc(Cl)cc(N2CCC(c3cc(-c4ccc(Cl)cc4)n[nH]3)CC2)n1,14,-10,2,nt,74*,78*,19,68*
CCOC(=O)c1c(C)[nH]c(C(=O)OCC(=O)Nc2cc(Cl)ccc2OC)c1C,21,-3,1,-48,5,nt,nt,nt
CN1CCN(C(=O)C[C@@H]2C=C[C@@H](NC(=O)Cc3ccccn3)[C@H](CO)O2)CC1,nt,nt,nt,-20[16.7 µM],nt,nt,nt,nt
Cc1ccc(S(=O)(=O)NC2CCN(Cc3cccc(OCCO)c3)CC2)cc1,nt,nt,nt,-17[16.7 µM],nt,nt,nt,nt
CC1Sc2n(c3ccccc3[n+]2C)N=C1c1ccccc1 (configuration not stated),30,-2,2,60*,59*,75*,27*,12
COC(=O)c1cn(NC(=O)C2CCC(C)CC2)c(=O)c2ccccc12 (configuration not stated),-20,1,0,6,2,nt,nt,nt
COc1ccc(Cl)cc1NC(=O)CCc1nnc2ccc(N3CCN(C)CC3)nn12,-3,-1,0,6,60*,36,13,-7
O=C(CN1CCN(Cc2ccccc2)CC1)Nc1nnc(C(F)(F)F)s1,5,-8,0,-3,63*,28,-3,-18
C[C@H]1CN([C@@H](C)CO)C(=O)c2cccc(NC(=O)C3CC3)c2O[C@H]1CN(C)C(=O)Nc1ccccc1,nt,nt,nt,9[16.7 µM],nt,nt,nt,nt
Cc1noc(C)c1S(=O)(=O)N(C)C[C@@H]1OCCCC[C@@H](C)Oc2ccc(NC(=O)Nc3ccccc3)cc2C(=O)N([C@H](C)CO)C[C@H]1C,nt,nt,nt,44[16.7 µM],nt,nt,nt,nt
SMILES,COUP-TFII inh,GalR3 antagonist,aDG glyco up,Env fusion inh,Gli-Sufu antag,Gli-Sufu confirm,SufuKO cytotox,Wnt3a counter
CCC1=Nc2cc(C(=O)NCc3ccco3)ccc2Sc2ccc(Cl)cc21,9,8,0,?,52,56*,52*,-20
Cc1ccc(S(=O)(=O)Nc2ccc3c(c2)C(=O)N([C@@H](C)CO)C[C@H](C)[C@H](CN(C)Cc2ccc4c(c2)OCO4)OCCCC[C@H](C)O3)cc1,nt,nt,nt,-21[16.7 µM],nt,nt,nt,nt
CN1/C(=C\C(=O)COC(=O)c2ccc(O)c(O)c2)C(C)(C)c2ccccc21,16,-5,nt,27,65*,64*,26*,75*
CC1(C)CC(N2CCN(c3ccccc3)CC2)=CC(=[N+]2CCCC2)C1,33,-1,0,81*,83*,86*,35*,38*
C[C@@H]1CN([C@@H](C)CO)C(=O)c2cc(NC(=O)CCC(F)(F)F)ccc2O[C@H]1CN(C)Cc1ccc(Oc2ccccc2)cc1,nt,nt,nt,-4[16.7 µM],nt,nt,nt,nt
O=C(Nc1cccc(S(=O)(=O)N2CCCCC2)c1)C1CCN(C(=O)c2ccc(Cl)cc2)CC1,15,-6,0,0,16,nt,nt,nt
CCCn1c(Sc2nc3c(c(=O)[nH]c(=O)n3C)n2CCC)nc2c1c(=O)[nH]c(=O)n2C,-3,-2,0,-18,99*,9,2,-4
Cc1cn([C@@H](CCCCNC(=O)OC(C)(C)C)C(=O)NCCCCCCCCCCC(=O)N2CCN(C(=O)OC(C)(C)C)CC2)nn1,nt,nt,4,nt,60*,59*,36*,14
COc1ccc2nc3sc(C(=O)N4CCN(C)CC4)cc3cc2c1,-7,-2,0,nt,94*,9,23,1
COc1ccc(NC(=O)N(C)C[C@H]2Oc3ccc(N(C)C)cc3C(=O)N([C@H](C)CO)C[C@@H]2C)cc1,nt,nt,nt,5[16.7 µM],nt,nt,nt,nt
CC(=NNc1nc2ccccc2o1)c1ncccn1,-1,-3,-1,-199,53,nt,nt,nt
Nc1ccc2c(c1)Cc1cc([N+](=O)[O-])ccc1-2,-21,-3,0,i,-31,nt,nt,nt
Nc1nc2n(n1)C(c1ccco1)CC(c1ccc(Cl)cc1Cl)N2 (configuration not stated),-10,-3,0,nt,50,8,11,6
Cc1cc(C)c(S(=O)(=O)Nc2cc(SCC(=O)O)c(O)c3ccccc23)cc1C,nt,nt,nt,nt,18,nt,nt,nt
COc1ccc(S(=O)(=O)Nc2ccc3c(c2)C(=O)N([C@H](C)CO)C[C@H](C)[C@H](CN(C)C(=O)Nc2ccc4c(c2)OCO4)O3)cc1,nt,nt,nt,17[16.7 µM],nt,nt,nt,nt

# High-throughput results deposited in PubChem BioAssay by several laboratories.
